# Assay outcomes (PubChem)
# Only some compounds are listed: those with a hit (about 2.1% of all), similar ones and a draw of the others.
# D2 PAM-1: positively modulates the human D2 dopamine receptor allosterically; 0.34% of 340,000 active; AID 485347; HEK293 T-REx D2, calcium flux, EC20 dopamine potentiation; potentiation, % at 10 µM;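 active means potentiation over 3 SD above the plate norm, cut at about 30% in these data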; further: 0% is about no effect
# Target sequence (P14416 whole entry, looked up): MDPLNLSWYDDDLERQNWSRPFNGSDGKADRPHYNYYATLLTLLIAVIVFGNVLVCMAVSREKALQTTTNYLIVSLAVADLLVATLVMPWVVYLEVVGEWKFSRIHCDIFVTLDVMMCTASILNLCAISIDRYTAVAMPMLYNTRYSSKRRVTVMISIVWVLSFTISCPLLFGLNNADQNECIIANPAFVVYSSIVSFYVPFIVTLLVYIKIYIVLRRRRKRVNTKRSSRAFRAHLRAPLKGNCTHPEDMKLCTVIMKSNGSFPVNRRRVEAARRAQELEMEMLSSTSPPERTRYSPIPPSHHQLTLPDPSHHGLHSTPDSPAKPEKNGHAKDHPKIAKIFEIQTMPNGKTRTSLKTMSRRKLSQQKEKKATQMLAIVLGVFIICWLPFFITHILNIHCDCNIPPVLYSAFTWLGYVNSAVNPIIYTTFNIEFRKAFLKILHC
#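 Tetracycline-induced HEK293 T-REx cells force-coupled to calcium signalling expressed D2; compounds were pin-added after a 10 s baseline, read kinetically 180 s, then an EC20 dopamine challenge followed with a further 180 s calcium read.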
# LDHA inh: LDHA (human) enzyme inhibition. P00338. purified LDHA, NADH/diaphorase-resazurin fluorescence; hits give low values. activity change, % (values are at about 110 or 230 µM). 0.15% of 480,000 active. AID 1347041; in the data active means activity change below about -30%; inconclusive means mostly about -25% to -30%;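 further: plate controls were DMSO wells for no effect and wells without enzyme for full effect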
#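 Resorufin fluorescence (ex540/em590), read at 0 and 20 min after diaphorase/resazurin addition, reports the NADH left after a 5 min room-temperature reaction of 2 nM human LDH5 with 0.06 mM NADH and 0.2 mM pyruvate.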
# D2 antagonist: antagonists of human D2 dopamine receptor | P14416 | HEK293 TREx D2 cells, calcium flux, dopamine EC80 | inhibition, % at 10 µM | 2% of 340,000 active | AID 485344; in the data active means inhibition above about 30%; inactive means below that, where a call was filed; further: 0% is about no effect
#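 Tetracycline-induced HEK293 TREx cells expressing D2 receptor forced-coupled to calcium signalling, loaded with no-wash calcium dye. Compounds added and calcium flux read 180 s, then dopamine added at EC80 and read a further 180 s.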
# D2 PAM-2: positive allosteric modulators of human D2 dopamine receptor | P14416 | DiscoveRx D2 beta-arrestin cells, luminescence, 90 min; 100% = 57 uM dopamine signal | potentiation, % (concentration not given with the values) | 0.23% of 360,000 active | AID 624464; in the data active means potentiation above about 50%; inconclusive means mostly about 30% to 49%
#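 D2 cells co-treated with compound plus 50 nM dopamine (EC20) for 90 min at 37 deg C to detect potentiation. Beta-arrestin recruitment was read as enzyme-fragment luminescence after 1 h at ambient temperature. Full response was set by 57 uM dopamine.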
# D2 ag-1: D2 dopamine receptor (human) agonism; P14416; HEK293 T-REx D2 cells, calcium flux agonist mode; activation, % at 2 µM; 0.53% of 340,000 active; AID 485358;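 active means activation over 3 SD above normal in the single-dose calcium agonist read, cut at about 30% in these data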; further: 0% is about no effect
#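 HEK293 Trex D2 cells, tetracycline-induced, o/n 30 C 5% CO2; no-wash Ca dye, RT 30–90 min; 10-cycle baseline, 23 nl cpd added, kinetic Ca read 180 s; agonist hits = positive Ca response.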
# D2 ag-2: agonists of human D2 dopamine receptor (beta-arrestin) | P14416 | DiscoveRx PathHunter D2 beta-arrestin, luminescence, 90 min; 100% = 57 uM dopamine signal | activation, % (concentration not given with the values) | 0.084% of 360,000 active | AID 624465; in the data active means activation above about 40%; inconclusive means between about 15% and that limit
#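 DiscoveRx PathHunter D2 beta-arrestin cells (2,100/well) attached overnight, then compound-stimulated 90 min at 37 C in HBSS/10 mM HEPES/0.1% Tween-20 buffer; beta-galactosidase complementation read by luminescence after 1 h at ambient temperature. Dopamine 57 uM final (EC100) as control.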
# Numbers without * were called inactive; ? = inconclusive; · = no result shown.
SMILES,D2 PAM-1,LDHA inh,D2 antagonist,D2 PAM-2,D2 ag-1,D2 ag-2
COc1cccc(NC(=S)N2C3CCCC2CC(NC(=O)C2CC2)C3)c1 (stereo not given),·,-3.4,·,0.7,·,-3.9
COCCCNC(=O)c1cn(Cc2c(F)cccc2Cl)nn1,-8.7,-13.3,32.0*,5.5,-1.0,-1.1
CS(=O)(=O)Oc1ccc2c(c1)O/C(=C\C=C\c1ccccc1)C2=O,-3.2,0.0,37.5*,-2.8,3.4,2.5
O=c1c2ccsc2ncn1Cc1ccc(Cl)cc1,2.9,-5.7,38.0*,-2.0,0.8,-8.3
CCOc1ccc(C(=O)Nc2c3c(nn2C(C)(C)C)CSC3)cc1OCC,-6.5,-3.9,30.1*,-6.5,-0.2,-3.7
Cc1ccc(C)c(Cn2nc(-c3cc(C)ccc3C)ccc2=O)c1,-3.0,-2.5,35.3*,-10.3,1.0,-0.6
CCN(CC)CCn1c(=S)[nH]c2cc(C(=O)NCc3ccccc3)ccc2c1=O,·,2.3,·,-22.2,·,-0.9
COc1ccc2cc(C(=O)OC(C)C(N)=O)c(C)nc2c1 (stereo not given),·,-31.9*,·,·,·,·
O=C(CN(c1ccccc1F)S(=O)(=O)c1ccccc1)Nc1ccccc1C(=O)O,·,2.0,·,·,·,·
Cc1ccc(N2CCN(CC3CC=CCC3)CC2)cc1 (stereo not given),-16.3,-8.7,36.5*,-15.4,0.2,-1.8
CCc1cc2cccc(C)c2nc1SCC(=O)c1ccc(NC(C)=O)cc1,-1.0,-4.2,46.6*,2.2,0.9,-1.6
O=C(NC1CCN(Cc2ccc(Cl)cc2)CC1)c1ccc2nc(Cl)ccc2c1,·,2.3,·,·,·,·
COc1ccc(NC(=O)CC2SC(N3CCCC3)=NC2=O)cc1Cl (stereo not given),·,-3.9,·,-3.4,·,8.7
COc1cc(C(=O)OC(C)CN2CCN(C)CC2)cc(OC)c1OC (stereo not given),1.0,-3.1,-2.7,-9.6,0.3,-2.1
COC(C[C@H]1O[C@@H]1[C@@H](O)[C@H](C)OCc1ccccc1)OC,7.7,-1.8,35.9*,-1.0,-0.2,-1.0
COc1cc(/C=N/OCc2ccc(Cl)c(Cl)c2)cc(Cl)c1OC,·,4.6,·,·,·,·
CC1CCCCN1Cc1cc(=O)oc2cc(-c3ccccc3)c(O)cc12 (stereo not given),·,18.9,·,·,·,·
O=C(O)C(c1ccccc1)N1C(=O)/C(=C\c2ccc(-c3ccccc3Cl)o2)SC1=S (stereo not given),1.0,-30.2*,-1.7,-3.7,-0.6,-3.9
CCC(=O)OC1=C(C(C)=O)N(C)S(=O)(=O)c2ccccc21,·,-15.7,·,·,·,·
Cc1nc2ccc(C(=O)Nc3cccc([N+](=O)[O-])c3)cc2s1,-22.1,-1.0,-7.0,-13.0,-1.1,-0.1
Cc1[nH]c2ccccc2c1C(=O)C(=O)Nc1ccc(C(C)C)cc1,·,3.9,·,·,·,·
Cc1nc2ccc(S(=O)(=O)N(CC(=O)N3CCCC3)Cc3ccccc3)cc2s1,·,-2.0,·,·,·,·
CC(C)(C)CC(=O)Nc1ccc(S(=O)(=O)N2CCCC2)cc1,43.5*,-4.9,-3.2,-1.5,-1.0,0.2
CCC1CCCCN1CC(=O)c1c(C)[nH]c2cc(C)ccc12 (stereo not given),-4.5,-5.9,32.9*,-2.1,0.6,2.8
O=C(COc1ccccc1)N1CCN(c2ccccc2)CC1,0.8,-17.9,30.1*,-9.7,1.1,-2.0
Cc1cc(C)cc(OC(=O)N2CCOCC2)c1,8.9,-0.7,37.8*,11.4,-0.2,-2.7
COCCNC(=O)c1cc2c(-c3ccccc3F)nn(C)c2s1,-4.7,-8.3,4.3,-20.1,0.7,1.8
CCOCCCN(C)C1CCN(C(=O)c2oc3ccccc3c2NC(=O)COc2ccc(F)cc2)CC1,-26.1,-8.7,50.4*,-36.8,0.7,-8.5
CC(C(=O)Nc1ccccc1)N1CCN(c2ccccn2)CC1 (stereo not given),-14.6,-2.2,11.5,-1.1,39.9*,14.3
COc1cc(C2C(C#N)=C(SCc3ccccc3)NC3=C2C(=O)CCC3)cc(OC)c1OC (stereo not given),·,16.8,·,·,·,·
